According to publication PMC11062922 (Nature Chemical Biology, 2023):
Where two headings read alike, the source gives them in different places.

Columns and labels:
Parameters in all cases: species or system human, MV4-11 + K-562 + COLO205 + SK-N-BE2 + OVCAR-8
RPS6KB1 = settings: read-out: apparent Kd; compound concentrations: 100 nM and 1000 nM (sheet 'Samples'), CATDS: 7.08215510279748E-2; n = 1
NEK2 = settings: read-out: apparent Kd; compound concentrations:100 nM and 1000 nM (sheet 'Samples'); n = 1
PKMYT1 = settings: read-out: apparent Kd; compound concentrations:100 nM and 1000 nM (sheet 'Samples'); n = 1
IRAK1 = settings: read-out: apparent Kd, n = 1
CDK10 = settings: read-out: apparent Kd, n = 1
PKM = settings: read-out: apparent Kd, compound concentrations: 100 nM and 1000 nM (sheet 'Samples'), n = 1
DCK = settings: read-out: apparent Kd, n = 1
PRKCI = settings: read-out: apparent Kd, n = 1
TUBB6 = settings: read-out: apparent Kd, n = 1
CDK12 = settings: read-out: apparent Kd; compound concentrations:100 nM and 1000 nM (sheet 'Samples'); n = 1
CDK13 = settings: read-out: apparent Kd, n = 1
CSNK1G3 = settings: read-out: apparent Kd; compound concentrations:100 nM and 1000 nM (sheet 'Samples'); n = 1
PI4KA = settings: read-out: apparent Kd; compound concentrations:100 nM and 1000 nM (sheet 'Samples'); n = 1
CIT = settings: read-out: apparent Kd; compound concentrations:100 nM and 1000 nM (sheet 'Samples'); n = 1
DHCR24 = settings: read-out: apparent Kd, n = 1
SLC25A6;SLC25A4 = settings: read-out: apparent Kd, n = 1
EPHA7 = settings: read-out: apparent Kd; compound concentrations:100 nM and 1000 nM (sheet 'Samples'); n = 1
PSMC3 = settings: read-out: apparent Kd, n = 1
CDC42BPG = settings: read-out: apparent Kd, compound concentrations: 100 nM and 1000 nM (sheet 'Samples'), n = 1
CAMK2D = settings: read-out: apparent Kd, n = 1
[1] = compound concentrations:100 nM and 1000 nM (sheet 'Samples')

With `O=C1N=C(NCCc2ccccc2F)S/C1=C\c1ccc2ncccc2c1` [RO4498483-000] the potency estimated from few doses (RPS6KB1) was 1720 nM.
`CCN(CC)CCOc1ccc(Nc2ncc3cc(-c4c(Cl)cccc4Cl)c(=O)n(C)c3n2)cc1` [SB-601273] was tested, and the potency estimated from few doses (NEK2) was 1780 nM and the potency estimated from few doses (PKMYT1) was 1030 nM.
Compound `CNC(=O)c1ccccc1Nc1nc(Nc2cccc(CS(C)(=O)=O)c2)ncc1C.O=CO` [GSK1520489A] has a potency estimated from few doses (IRAK1; compound concentrations: 100 nM and 1000 nM (sheet 'Samples'), CATDS: 1.0270392688251299E-2) of 1150 nM.
For `CN1CCN(Cc2ccc(NC(=O)Nc3ccc(N(C)c4ccnc(Nc5ccc(CS(C)(=O)=O)cc5)n4)cc3)cc2)CC1.Cl` [GW827654A], the potency estimated from few doses (CDK10; compound concentrations: 100 nM and 1000 nM (sheet 'Samples'), CATDS: 3.5844771224848297E-2) was 1570 nM.
`CN1CCN(Cc2ccc(-c3ccc4c(Nc5ccc(Oc6ccccn6)cc5)ccnc4c3)o2)CC1` [GW567140X] was tested, and the potency estimated from few doses (PKM; CATDS: 3.4326075880393901E-2) was 1520 nM.
Work on `O=S(=O)(CCOCc1ccc(-c2ccc3ncnc(Nc4ccc(OCc5cccc(F)c5)c(Cl)c4)c3c2)o1)c1ccccc1` [GW615311X] yielded a potency estimated from few doses (DCK; compound concentrations: 100 nM and 1000 nM (sheet 'Samples'), CATDS: 2.31641141582303E-2) of 2110 nM, a potency estimated from few doses (PRKCI; compound concentrations: 100 nM and 1000 nM (sheet 'Samples'), CATDS: 2.29472037028754E-2) of 2160 nM and a potency estimated from few doses (TUBB6; compound concentrations: 100 nM and 1000 nM (sheet 'Samples'), CATDS: 2.6696132806602001E-2) of 1500 nM.
For `N#Cc1cccc(Nc2nccc(-c3cnn4ncccc34)n2)c1` [GW778894X], the potency estimated from few doses (CDK10; [1]) was 405 nM, the potency estimated from few doses (CDK12) was 541 nM and the potency estimated from few doses (CDK13; [1]) was 1160 nM. It also gave a potency estimated from few doses (IRAK1; [1]) of 896 nM.
Work on `Nc1nc(N)c2nc(-c3ccccc3)[nH]c2n1` [SKF-12778] yielded a potency estimated from few doses (CSNK1G3) of 1180 nM, a potency estimated from few doses (DCK; [1]) of 1720 nM and a potency estimated from few doses (PI4KA) of 1400 nM. For the same compound, the potency estimated from few doses (TUBB6; [1]) was 1770 nM.
Compound `CC(=O)c1c(-c2ccncc2)[nH]c(-c2ccncc2)c1C` [GW493036X] has a potency estimated from few doses (CIT) of 173 nM, a potency estimated from few doses (CSNK1G3) of 842 nM and a potency estimated from few doses (DHCR24; [1]) of 1240 nM.
Compound `CNc1nccc(-c2c(-c3ccc(F)cc3)ncn2C2CCN(C)CC2)n1` [SB-222903] has a potency estimated from few doses (CIT) of 670 nM.
`O=S(=O)(c1ccc(-c2ccnc3[nH]ccc23)cc1)N1CCCC1` [GSK846226A] was tested, and the potency estimated from few doses (SLC25A6;SLC25A4; [1]) was 2020 nM.
`COc1cccc(C2=C(c3cn(C)c4c(C)cccc34)C(=O)NC2=O)c1` [RO3301012-000] was tested, and the potency estimated from few doses (SLC25A6;SLC25A4; compound concentrations: 100 nM and 1000 nM (sheet 'Samples'), CATDS: 9.9606855520270293E-2) was 1850 nM.
Work on `Cc1ccc(-n2nc(C(C)(C)C)cc2NC(=O)Nc2ccc(OCCN3CCOCC3)cc2)cc1` [BIRB0876BS] yielded a potency estimated from few doses (EPHA7) of 1830 nM.
`Fc1cccc(COc2ccc(Nc3ncncc3C#Cc3ccccc3)cc2Cl)c1` [GW651576X] showed a potency estimated from few doses (PSMC3; compound concentrations: 100 nM and 1000 nM (sheet 'Samples'), CATDS: 4.80880541633023E-2) of 1950 nM.
Work on `NC(=O)c1cccnc1COc1cc(-c2ccc(N3CCOCC3)nc2)cc2ncccc12` [BI01125081] yielded a potency estimated from few doses (EPHA7) of 1500 nM.
Work on `CCCCCNC(=O)[C@@H]1CCCN2C(=O)CC[C@H](NC(=O)[C@H](Cc3ccc(OP(=O)(O)O)cc3)NC(C)=O)C(=O)N12` [RO0324694-000] yielded a potency estimated from few doses (PSMC3; [1]) of 1910 nM.
For `Nc1c(C(=O)c2ccccc2)cnn1-c1ccc(F)cc1` [RO1151246-000], the potency estimated from few doses (PRKCI; [1]) was 2030 nM.
For `COc1ccc(-c2nn3ncccc3c2-c2ccnc(Nc3ccc4c(c3)OCCO4)n2)cc1` [GW827106X], the potency estimated from few doses (CDC42BPG; CATDS: 6.5617212110221396E-2) was 834 nM and the potency estimated from few doses (CDK13; compound concentrations: 100 nM and 1000 nM (sheet 'Samples'), CATDS: 4.6663696277222499E-2) was 1770 nM.
With `Cc1[nH]nc2c1N=C(c1ccccc1Cl)c1cc([N+](=O)[O-])ccc1N2` [RO0274406-000] the potency estimated from few doses (PKM; CATDS: 7.8896221929170104E-2) was 922 nM.
Work on `Cl.Oc1ccc2ncnc(Nc3ccc(OCc4ccccc4)cc3)c2c1` [GI262866A] yielded a potency estimated from few doses (CAMK2D; [1]) of 388 nM.
For `Cn1cc(C2=C(c3ccccc3[N+](=O)[O-])C(=O)NC2=O)c2ccccc21` [RO0317753-000], the potency estimated from few doses (CAMK2D; compound concentrations: 100 nM and 1000 nM (sheet 'Samples'), CATDS: 9.7402766920506798E-2) was 597 nM.
With `COc1ccc(Nc2nccc(N3CCC(NC(=O)Nc4cccc(OC)c4)C3)n2)cc1` (stereo not shown) [GSK1379742A] the potency estimated from few doses (DHCR24; compound concentrations: 100 nM and 1000 nM (sheet 'Samples'), CATDS: 0.157459675408709) was 1060 nM.
`COc1ccc(C2=C(Nc3cccc(O)c3)C(=O)NC2=O)cc1` [SB-390766] showed a potency estimated from few doses (PI4KA) of 1330 nM.
For `COc1cc(F)c(F)c(F)c1C(=O)c1cnc(NC2CCN(S(C)(=O)=O)CC2)nc1N` [RO4600703-000], the potency estimated from few doses (CDK12) was 2300 nM.
`CN(C)CCOc1ccc(-c2cc(-c3ccc4c(c3)CCC4=NO)c(-c3ccncc3)o2)cc1.Cl` [SB-682330-A] gave a potency estimated from few doses (CDC42BPG; CATDS: 0.27820560825635698) of 1600 nM.
